Source: PubChem BioAssay AID902 (National Center for Advancing Translational Sciences (NCATS), 2007)
“And” between values parts separate entries of the source, which are not always exact repeats. Equal values may be shown once. Among all 130,000 compounds or so, about 1,900 (1.5%) were called active. Another 5% or so got no clear call; they are omitted. The entries come from a sample that favours actives as a whole. A call without a number means that no potency is given here. Values without a mark were called inactive. The call rests on the fitted dose curve; in most records, active means well fitted cell-killing curve with a large enough effect; inconclusive means small, poorly fitted or top-dose-only effect; inactive means no such curve, though single readings can be large or run the other way.

Test: qHTS Screen for Compounds that Selectively Target Cancer Cells with p53 Mutations: Cytotoxicity of p53ts Cells at the Nonpermissive Temperature; further: nearly all actives have a fitted effect of over 55% in size
Details: H1299-p53A138V viability at 39C, ATP luminescence, 24 h; series mostly up to 46.1 µM
Potency means the concentration at half of the fitted maximal effect.

Structure (SMILES)	Potency	activity change, negative = cell killing
CCCc1nnc(NC(=O)c2cc(OC)cc(OC)c2)s1	inactive	
COc1cccc(CNC(=O)CSc2c3c(nc4cc(Cl)ccc24)CCCC3)c1	inactive	
Cc1ccc2nc(-c3ccc(O)cc3)c(Nc3ccc4c(c3)OCO4)n2c1	inactive	
CCOc1ccc(NC(=O)Nc2cc(C)on2)cc1	inactive	
O=C(O)c1ccc(NC(=O)c2cccs2)cc1	inactive	
O=C(CN1CCN(Cc2ccc(Cl)cc2)C1=O)NCc1ccc(F)cc1	inactive	
CCOc1ccc(C(=O)Nc2ccncc2)cc1	inactive	
Cc1ccccc1-c1nc(CS(=O)(=O)CC(=O)N2CCc3ccccc3C2)c(C)o1	inactive	
O=C(O)Cc1ccc(NC(=O)c2cccs2)cc1	inactive	
Cc1ccc2nc(CC(=O)c3ccc4ccccc4c3)c(=O)[nH]c2c1		2.32% [at 9.22 µM]
Cc1cc(C(=O)COC(=O)CCCN2C(=O)c3ccccc3C2=O)c(C)n1C	inactive	
CCc1ccc2oc(-c3ccc(N)cc3)nc2c1	10 µM (active)	
CCC(=O)N1c2ccc(S(=O)(=O)CCC(=O)N3CCN(c4ccccc4)CC3)cc2CC1C (stereo not drawn)	inactive	
O=C(Nc1nc2c(s1)CCCC2)c1ccccc1F	10 µM (active)	
CCCc1[nH]nc2c1C(c1ccc(OC)c(Cn3nc(C)c(Br)c3C)c1)C(C#N)=C(N)O2 (stereo not drawn)	7.94 µM (active)	
COc1ccc(C(CCN(Cc2ccc(OC)c(OC)c2)C(=O)CCl)c2ccccc2)cc1 (stereo not drawn)	3.98 µM (active)	
CCOc1ccc(-c2cc3nc(C4CCN(C(=O)OC(C)(C)C)CC4)c(C(=O)Nc4cccc(CC)c4)cn3n2)cc1	inactive	
O=C(NCC(c1cccnc1)N1CCc2ccccc21)c1cccc(C(F)(F)F)c1 (stereo not drawn)	inactive	
Cc1cccc(N2CCN(C(=O)c3oc(=O)c4ccccc4c3-c3ccccc3)CC2)c1C	inactive	
Cc1c2cnn(-c3ccccc3)c(=O)c2c(C)n1C(C)C(=O)Nc1ccc(Br)cc1F (stereo not drawn)	inactive	

Structure (SMILES)	Potency	activity change, negative = cell killing
CCCCNc1ccc(-c2nc(-c3ccncc3)no2)cc1[N+](=O)[O-]	inactive	
CCOc1ccc(OCC)c(NS(=O)(=O)c2ccc3[nH]c(=O)ccc3c2)c1	inactive	
CNC(=O)CN1C(=O)c2ccccc2S1(=O)=O	inactive	
CCn1nc(C(=O)OCC(=O)N2c3ccccc3CC2C)c2ccccc2c1=O (stereo not drawn)	inactive	
CCN(CCCCOC(=O)c1ccc(OC)c(OC)c1)C(C)Cc1ccc(OC)cc1 (stereo not drawn)	inactive	
Cc1c(Cl)cccc1NC(=O)c1noc2c1CCCC2	inactive	
COc1ccc(/C=C/NC(=O)Cc2ccc(OC)c(OC)c2)cc1		-6.46% [at 9.22 µM] and 8.2% [at 9.22 µM]
Cn1c(=O)c(C(=O)Nc2ncccn2)c(O)c2ccccc21	12.6 µM (active)	
O=C(Nc1ncccn1)c1cccs1	inactive	
CCOC(=O)Cc1ccc(NC(=O)Nc2c[nH]c(=O)[nH]c2=O)cc1	inactive	
Cc1ccc2cc3cc(C(=O)N4CCCCCC4)oc3nc2c1	15.8 µM (active)	
COc1cc(CNCCSc2nnnn2C)ccc1OCc1ccc(Cl)cc1Cl	25.1 µM (active)	
Cc1ccc(C)c2sc(NC(=O)c3ccc(S(=O)(=O)N4CCCC4)cc3)nc12	inactive	
O=C(NCc1ccccc1)c1cc(-c2cccc(Cl)c2)on1	inactive	
COc1ccc(-n2ncc3c(N4CCc5ccccc54)ncnc32)cc1	inactive	
CCN(CC)c1cc(NC2CCCCC2)c2c3c(onc13)-c1ccccc1C2=O	inactive	
O=C(CSc1ncc(-c2ccccc2)[nH]1)Nc1ccc(F)cc1F	inactive	
COc1ccc(-c2noc(CSc3nnc(-c4ccccc4)n3-c3ccc(F)cc3)n2)c(OC)c1	inactive	
Cc1ccc(C(=O)Nc2ccc(OCc3cc(=O)n4c5c(sc4n3)CCCC5)cc2)cc1	inactive	
CC(=O)N1CCCc2cc(S(=O)(=O)N3CCC(C(=O)NCc4ccc(F)cc4)CC3)ccc21	inactive	

Structure (SMILES)	Potency	activity change, negative = cell killing
CN(C)CCCn1c(-c2ccc(Cl)cc2)csc1=Nc1ccccc1	inactive	
CCOC(=O)c1ccccc1NS(=O)(=O)c1ccc(OC)cc1	inactive	
Cc1cccc(-n2ncc3c(N4CCc5ccccc54)ncnc32)c1	inactive	
COc1ccc(OCCn2cc(C(=O)C3CCCCC3)c3ccccc32)cc1	inactive	
COc1ccccc1Nc1cc(C(=O)NCCCN(C)C2CCCCC2)c2ccccc2n1	10 µM (active)	
c1ccc(-n2ncc3c2ncn2c(C4CCCCC4)nnc32)cc1	inactive	
CCOc1ccccc1CNCc1c(C(=O)O)c(C)n(Cc2ccc(C)cc2)c1C	inactive	
Cc1cc(F)ccc1NS(=O)(=O)c1ccc(-n2cccn2)cc1	inactive	
CCCCCn1c(=O)[nH]c2cc(C(=O)Nc3ccc(F)cc3)ccc2c1=O	inactive	
COc1ccc(Cn2c(C(=O)O)c(CNCCc3cccs3)c3ccc(OC)cc32)cc1	inactive	
Cc1cccc(NC(=O)CSc2ncc(-c3ccccc3)[nH]2)c1C	inactive	
Cn1c(=O)nc2n(-c3ccc(Br)cc3)c3cccc(Cl)c3cc-2c1=O	inactive	
CC1=C(C(=O)N2CCN(c3cccc(C(F)(F)F)c3)CC2)C2(CCCCC2)OC1=O	inactive	
O=C(Nc1cc(-c2nc3ccccc3o2)ccc1Cl)c1cc([N+](=O)[O-])ccc1N1CCOCC1	inactive	
O=C(CCS(=O)(=O)c1ccccc1)N(Cc1cccnc1)c1nc2c(F)cccc2s1	31.6 µM (active)	
CCN(CC)S(=O)(=O)c1cc(C(=O)Nc2ccccn2)ccc1C	12.6 µM (active)	
CCC1CCCCN1S(=O)(=O)c1ccc(NC(=O)c2cc(=O)c3ccccc3o2)cc1 (stereo not drawn)	inactive	
COc1ccc2oc(-c3ccc(C)c(NC(=O)c4sc5ccccc5c4Cl)c3)nc2c1	inactive	
